{"source": "the supplement of paper PMC10849652", "note": "Of roughly 8,800 targets only a part is listed; those with a hit were picked by preference. About 0.5% of all pairs of compound and target were hits. Values without a mark were called inactive.", "data": [{"compound": "C=CC(=O)N1CCC[C@@H](n2nc(-c3ccc(Oc4ccccc4)cc3)c3c(N)ncnc32)C1 [ibrutinib]", "assay": "log2 fold change, soluble protein after heating vs DMSO (PISA); higher = thermal stabilisation; K562 lysate, 10 uM; active = over 0.2 and 3.5 SD of the protein, either way, in both replicates (recomputed)", "procedure,_shortened": "(§1)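 To prepare the extract, K562 pellets were dounce-homogenised in PBS pH 7.4 with 1 mM MgCl2, giving crude material at 1 mg/mL protein. This was treated with 10 μM compound for 30 min, then heated in aliquots for 3 min over 48°C-58°C before pooling and addition of NP-40 to 0.5% at 4°C. Centrifugation at 21,000xg for 90 min left soluble protein in the supernatant, which TMTpro 16plex LC-MS/MS quantified with equalised channel sums. Results are log-two fold changes in thermal stability compared with solvent controls, from duplicates.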", "values": [{"target": "CSDE1 isoform 3 (UniProt O75534)", "log2 fold change": 0.051}, {"target": "CHEK2 (UniProt O96017)", "sequence (O96017 whole entry, looked up)": "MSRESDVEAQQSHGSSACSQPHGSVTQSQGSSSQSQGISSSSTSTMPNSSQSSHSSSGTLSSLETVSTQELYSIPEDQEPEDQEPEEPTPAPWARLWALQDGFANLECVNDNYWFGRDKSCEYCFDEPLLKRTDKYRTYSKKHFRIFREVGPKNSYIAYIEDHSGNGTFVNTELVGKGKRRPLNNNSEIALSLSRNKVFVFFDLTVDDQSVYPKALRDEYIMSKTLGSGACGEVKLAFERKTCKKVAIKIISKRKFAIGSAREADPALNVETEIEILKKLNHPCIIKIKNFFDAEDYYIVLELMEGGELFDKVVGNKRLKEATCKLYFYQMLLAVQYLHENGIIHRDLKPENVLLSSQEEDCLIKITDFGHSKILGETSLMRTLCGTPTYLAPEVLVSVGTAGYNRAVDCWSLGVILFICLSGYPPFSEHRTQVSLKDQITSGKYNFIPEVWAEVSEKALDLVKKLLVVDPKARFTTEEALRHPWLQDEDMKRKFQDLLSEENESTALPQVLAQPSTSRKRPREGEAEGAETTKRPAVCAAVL", "log2 fold change": 0.04}, {"target": "DLGAP5 isoform 3 (UniProt Q15398)", "log2 fold change": -0.076}, {"target": "CHMP4A (UniProt H0YIN6)", "log2 fold change": -0.077}, {"target": "CSNK1D (UniProt P48730)", "sequence (P48730 whole entry, looked up)": "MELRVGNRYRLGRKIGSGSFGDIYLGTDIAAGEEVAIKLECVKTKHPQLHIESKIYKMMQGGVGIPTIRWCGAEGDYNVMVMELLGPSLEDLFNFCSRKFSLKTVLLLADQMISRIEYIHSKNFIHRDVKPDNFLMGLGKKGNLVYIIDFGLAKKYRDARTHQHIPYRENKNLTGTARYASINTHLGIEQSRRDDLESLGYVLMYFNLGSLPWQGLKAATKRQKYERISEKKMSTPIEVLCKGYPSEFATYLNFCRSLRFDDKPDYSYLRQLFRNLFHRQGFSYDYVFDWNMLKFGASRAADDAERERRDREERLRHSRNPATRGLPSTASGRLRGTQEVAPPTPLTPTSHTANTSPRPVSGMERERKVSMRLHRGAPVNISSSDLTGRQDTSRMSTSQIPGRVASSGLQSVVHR", "log2 fold change": -0.086}, {"target": "DDR1 isoform 5 (UniProt Q08345)", "log2 fold change": 0}, {"target": "CSAD isoform 3 (UniProt Q9Y600)", "sequence (Q9Y600 whole entry, looked up)": "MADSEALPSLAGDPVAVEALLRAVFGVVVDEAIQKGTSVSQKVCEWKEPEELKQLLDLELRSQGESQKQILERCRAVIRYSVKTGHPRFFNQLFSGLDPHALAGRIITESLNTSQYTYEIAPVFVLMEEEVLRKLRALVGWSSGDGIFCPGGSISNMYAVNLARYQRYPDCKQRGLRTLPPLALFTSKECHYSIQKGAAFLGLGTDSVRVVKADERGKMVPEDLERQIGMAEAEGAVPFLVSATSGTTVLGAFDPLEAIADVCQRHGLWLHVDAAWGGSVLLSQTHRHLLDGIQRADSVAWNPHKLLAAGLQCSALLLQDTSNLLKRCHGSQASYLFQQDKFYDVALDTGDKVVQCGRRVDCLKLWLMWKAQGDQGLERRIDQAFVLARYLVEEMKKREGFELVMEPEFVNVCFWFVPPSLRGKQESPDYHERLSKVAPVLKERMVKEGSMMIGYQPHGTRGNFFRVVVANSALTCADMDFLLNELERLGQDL", "log2 fold change": -0.224}, {"target": "DHRS13 (UniProt Q6UX07)", "sequence (Q6UX07 whole entry, looked up)": "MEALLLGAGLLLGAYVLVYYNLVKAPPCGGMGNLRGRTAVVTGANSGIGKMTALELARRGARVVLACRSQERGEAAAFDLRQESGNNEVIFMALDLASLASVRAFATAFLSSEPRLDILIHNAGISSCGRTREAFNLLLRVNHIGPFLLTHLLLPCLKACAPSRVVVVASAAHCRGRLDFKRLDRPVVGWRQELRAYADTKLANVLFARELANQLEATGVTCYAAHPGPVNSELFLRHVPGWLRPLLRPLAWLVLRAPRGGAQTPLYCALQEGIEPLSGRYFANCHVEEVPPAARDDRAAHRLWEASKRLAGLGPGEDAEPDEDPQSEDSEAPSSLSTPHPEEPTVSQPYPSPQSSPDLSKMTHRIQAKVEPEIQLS", "log2 fold change": -0.106}, {"target": "COL6A3 (UniProt P12111)", "log2 fold change": -0.087}, {"target": "CRLS1 (UniProt Q9UJA2)", "sequence (Q9UJA2 whole entry, looked up)": "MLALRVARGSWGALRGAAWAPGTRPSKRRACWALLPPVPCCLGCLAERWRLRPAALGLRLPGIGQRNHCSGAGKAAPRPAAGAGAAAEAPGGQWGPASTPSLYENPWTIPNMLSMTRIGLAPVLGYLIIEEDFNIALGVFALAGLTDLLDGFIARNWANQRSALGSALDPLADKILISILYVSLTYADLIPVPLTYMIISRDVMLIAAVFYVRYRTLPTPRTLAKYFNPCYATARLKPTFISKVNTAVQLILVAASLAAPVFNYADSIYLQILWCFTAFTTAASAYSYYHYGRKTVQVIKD", "log2 fold change": -0.023}, {"target": "CINP isoform 3 (UniProt Q9BW66)", "log2 fold change": 0}, {"target": "CIC (UniProt I3L1Q4)", "log2 fold change": 0.005}, {"target": "CYP4V2 (UniProt Q6ZWL3)", "sequence (Q6ZWL3 whole entry, looked up)": "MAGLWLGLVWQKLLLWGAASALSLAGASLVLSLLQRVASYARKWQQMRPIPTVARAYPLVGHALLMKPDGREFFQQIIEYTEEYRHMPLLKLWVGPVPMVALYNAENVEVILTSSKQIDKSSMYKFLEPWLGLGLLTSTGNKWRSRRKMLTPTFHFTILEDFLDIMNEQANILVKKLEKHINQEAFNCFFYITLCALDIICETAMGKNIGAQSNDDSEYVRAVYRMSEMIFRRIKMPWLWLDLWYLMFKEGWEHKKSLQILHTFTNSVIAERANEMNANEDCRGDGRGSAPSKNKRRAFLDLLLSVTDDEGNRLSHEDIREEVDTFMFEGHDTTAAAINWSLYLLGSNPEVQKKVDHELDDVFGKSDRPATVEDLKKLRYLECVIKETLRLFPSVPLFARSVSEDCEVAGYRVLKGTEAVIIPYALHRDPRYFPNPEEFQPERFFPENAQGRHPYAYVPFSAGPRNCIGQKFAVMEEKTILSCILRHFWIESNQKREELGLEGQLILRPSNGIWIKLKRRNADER", "log2 fold change": 0.157}, {"target": "CXCL14 (UniProt O95715)", "sequence (O95715 whole entry, looked up)": "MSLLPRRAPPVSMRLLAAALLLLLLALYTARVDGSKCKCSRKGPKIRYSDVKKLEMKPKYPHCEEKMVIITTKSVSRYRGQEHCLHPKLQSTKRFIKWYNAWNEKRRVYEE", "log2 fold change": -0.012}, {"target": "DONSON (UniProt Q9NYP3)", "log2 fold change": 0.059}, {"target": "CSRP2 (UniProt Q16527)", "log2 fold change": 0.054}]}, {"compound": "CC(=O)c1cnc2ccc(-c3cc(Cl)c(O)c(Cl)c3)nc2c1N[C@H]1CC[C@H](CN(C)C)CC1", "assay": "log2 fold change, soluble protein after heating vs DMSO (PISA); higher = thermal stabilisation; K562 lysate, 10 uM; active = over 0.2 and 3.5 SD of the protein, either way, in both replicates (recomputed)", "procedure,_shortened": "as §1", "values": [{"target": "CSDE1 isoform 3 (UniProt O75534)", "log2 fold change": -0.331}, {"target": "COPS9 (UniProt Q8WXC6)", "sequence (Q8WXC6 whole entry, looked up)": "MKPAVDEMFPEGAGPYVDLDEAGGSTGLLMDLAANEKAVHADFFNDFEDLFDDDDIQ", "log2 fold change": -0.059}, {"target": "CSNK1G3 isoform 4 (UniProt Q9Y6M4)", "log2 fold change": 0.235}, {"target": "CHEK2 (UniProt O96017)", "log2 fold change": -0.043}, {"target": "CHMP4A (UniProt H0YIN6)", "log2 fold change": -0.203}, {"target": "COL12A1 (UniProt Q99715)", "log2 fold change": 0.72}, {"target": "CSNK1D (UniProt P48730)", "log2 fold change": "0.494 (active)"}, {"target": "DALRD3 (UniProt Q5D0E6)", "log2 fold change": 0.028}, {"target": "CLASP2 (UniProt O75122)", "sequence (O75122 whole entry, looked up)": "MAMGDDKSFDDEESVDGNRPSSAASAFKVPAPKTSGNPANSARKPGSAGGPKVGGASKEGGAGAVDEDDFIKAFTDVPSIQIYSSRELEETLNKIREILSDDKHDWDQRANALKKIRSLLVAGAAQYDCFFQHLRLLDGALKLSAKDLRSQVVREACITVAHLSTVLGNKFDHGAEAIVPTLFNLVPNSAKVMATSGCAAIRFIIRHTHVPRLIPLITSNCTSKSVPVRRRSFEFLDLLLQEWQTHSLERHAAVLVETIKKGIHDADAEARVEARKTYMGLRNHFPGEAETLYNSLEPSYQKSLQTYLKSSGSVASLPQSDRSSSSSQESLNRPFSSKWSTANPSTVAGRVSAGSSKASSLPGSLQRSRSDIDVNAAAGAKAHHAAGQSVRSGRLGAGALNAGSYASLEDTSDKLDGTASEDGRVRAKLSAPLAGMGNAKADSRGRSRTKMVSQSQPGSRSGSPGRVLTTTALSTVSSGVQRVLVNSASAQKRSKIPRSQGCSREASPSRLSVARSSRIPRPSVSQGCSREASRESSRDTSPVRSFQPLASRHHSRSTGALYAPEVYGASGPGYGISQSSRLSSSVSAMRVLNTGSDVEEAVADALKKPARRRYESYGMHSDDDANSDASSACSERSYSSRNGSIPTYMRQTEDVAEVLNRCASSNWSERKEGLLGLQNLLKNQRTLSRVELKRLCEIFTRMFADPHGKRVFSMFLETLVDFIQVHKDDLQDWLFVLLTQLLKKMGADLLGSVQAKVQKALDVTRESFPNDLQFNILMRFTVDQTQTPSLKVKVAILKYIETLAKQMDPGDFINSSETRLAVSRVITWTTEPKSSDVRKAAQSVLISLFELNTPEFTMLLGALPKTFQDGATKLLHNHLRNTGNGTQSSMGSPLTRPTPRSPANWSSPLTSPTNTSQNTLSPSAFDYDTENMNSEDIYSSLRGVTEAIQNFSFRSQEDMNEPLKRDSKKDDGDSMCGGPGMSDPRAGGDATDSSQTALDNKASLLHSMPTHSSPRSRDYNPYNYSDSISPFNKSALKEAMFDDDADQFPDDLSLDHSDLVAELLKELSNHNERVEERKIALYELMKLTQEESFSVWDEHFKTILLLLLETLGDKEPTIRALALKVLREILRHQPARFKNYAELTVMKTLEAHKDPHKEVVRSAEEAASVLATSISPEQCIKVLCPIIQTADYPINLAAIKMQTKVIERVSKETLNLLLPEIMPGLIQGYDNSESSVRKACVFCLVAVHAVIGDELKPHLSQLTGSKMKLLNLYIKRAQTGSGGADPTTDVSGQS", "log2 fold change": -0.048}, {"target": "DHRS13 (UniProt Q6UX07)", "log2 fold change": -0.003}, {"target": "CPLX1 (UniProt O14810)", "log2 fold change": -0.071}, {"target": "CSNK2A1, A0A2R8Y4D6", "log2 fold change": 0.172}, {"target": "CRLS1 (UniProt Q9UJA2)", "log2 fold change": -0.008}, {"target": "DAPK1 isoform 3 (UniProt P53355)", "log2 fold change": 0.35}, {"target": "CLIP1 isoform 2 (UniProt P30622)", "log2 fold change": 0.05}, {"target": "CINP isoform 3 (UniProt Q9BW66)", "log2 fold change": -0.012}, {"target": "CYP4V2 (UniProt Q6ZWL3)", "log2 fold change": 0.129}, {"target": "DNM2 isoform 4 (UniProt P50570)", "sequence (P50570 whole entry, looked up)": "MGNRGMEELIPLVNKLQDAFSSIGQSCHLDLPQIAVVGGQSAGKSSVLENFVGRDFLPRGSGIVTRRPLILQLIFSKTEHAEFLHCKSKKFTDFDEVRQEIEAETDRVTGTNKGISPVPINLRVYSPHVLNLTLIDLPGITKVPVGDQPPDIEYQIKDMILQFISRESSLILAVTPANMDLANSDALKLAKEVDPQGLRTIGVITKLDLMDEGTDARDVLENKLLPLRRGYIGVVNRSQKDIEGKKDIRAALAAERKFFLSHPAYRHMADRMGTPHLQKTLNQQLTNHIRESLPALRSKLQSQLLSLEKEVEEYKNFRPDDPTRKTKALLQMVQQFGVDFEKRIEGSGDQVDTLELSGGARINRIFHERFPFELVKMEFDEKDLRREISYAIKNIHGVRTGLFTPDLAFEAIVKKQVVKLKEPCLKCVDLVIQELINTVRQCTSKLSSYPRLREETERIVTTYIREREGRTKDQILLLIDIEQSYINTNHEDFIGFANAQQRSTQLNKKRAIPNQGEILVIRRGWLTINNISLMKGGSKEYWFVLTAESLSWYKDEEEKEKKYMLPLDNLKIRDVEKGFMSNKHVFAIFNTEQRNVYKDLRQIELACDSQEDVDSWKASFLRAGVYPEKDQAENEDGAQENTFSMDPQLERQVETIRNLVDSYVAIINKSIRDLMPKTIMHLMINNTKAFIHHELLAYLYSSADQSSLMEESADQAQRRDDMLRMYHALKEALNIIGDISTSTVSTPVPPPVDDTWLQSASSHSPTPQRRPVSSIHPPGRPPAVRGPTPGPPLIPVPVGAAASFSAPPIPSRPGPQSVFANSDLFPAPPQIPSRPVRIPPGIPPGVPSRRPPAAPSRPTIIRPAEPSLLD", "log2 fold change": -0.018}, {"target": "DONSON (UniProt Q9NYP3)", "log2 fold change": 0.002}]}, {"compound": "CC(C)(C)Cn1c(N)nc2ccc(-c3[nH]c(C(C)(C)C)nc3-c3ccc(F)cc3)nc21 [ralimetinib]", "assay": "log2 fold change, soluble protein after heating vs DMSO (PISA); higher = thermal stabilisation; K562 lysate, 10 uM; active = over 0.2 and 3.5 SD of the protein, either way, in both replicates (recomputed)", "procedure,_shortened": "as §1", "values": [{"target": "CSDE1 isoform 3 (UniProt O75534)", "log2 fold change": 0.047}, {"target": "COPS9 (UniProt Q8WXC6)", "log2 fold change": 0.146}, {"target": "CHEK2 (UniProt O96017)", "log2 fold change": -0.011}, {"target": "CHMP4A (UniProt H0YIN6)", "log2 fold change": -0.253}, {"target": "CSNK1D (UniProt P48730)", "log2 fold change": -0.038}, {"target": "DDR1 isoform 5 (UniProt Q08345)", "log2 fold change": 0.205}, {"target": "CSAD isoform 3 (UniProt Q9Y600)", "log2 fold change": -0.019}, {"target": "CLASP2 (UniProt O75122)", "log2 fold change": 0.075}, {"target": "CORO7 (UniProt P57737)", "log2 fold change": -0.039}, {"target": "DHRS13 (UniProt Q6UX07)", "log2 fold change": 0.094}, {"target": "CPLX1 (UniProt O14810)", "log2 fold change": 0.079}, {"target": "COL6A3 (UniProt P12111)", "log2 fold change": 0.174}, {"target": "CRLS1 (UniProt Q9UJA2)", "log2 fold change": 0.079}, {"target": "DAPK1 isoform 3 (UniProt P53355)", "log2 fold change": 0.041}, {"target": "DHX32 (UniProt Q7L7V1)", "log2 fold change": 0.096}, {"target": "CNK3/IPCEF1 isoform 2 (UniProt G9CGD6)", "log2 fold change": 0.215}, {"target": "CLIP1 isoform 2 (UniProt P30622)", "log2 fold change": -0.002}, {"target": "CINP isoform 3 (UniProt Q9BW66)", "log2 fold change": 0.047}, {"target": "CYP4V2 (UniProt Q6ZWL3)", "log2 fold change": 0.058}, {"target": "CLIP1, A0A3B3ITA2", "log2 fold change": 0.156}, {"target": "DNM2 isoform 4 (UniProt P50570)", "log2 fold change": 0.011}, {"target": "DONSON (UniProt Q9NYP3)", "log2 fold change": -0.033}, {"target": "CSNK1A1 isoform 3 (UniProt P48729)", "log2 fold change": 0.13}]}, {"compound": "CC(C)(O)CC(=O)NCCn1ccc2ncnc(Nc3ccc(Oc4cccc(C(F)(F)F)c4)c(Cl)c3)c21", "assay": "log2 fold change, soluble protein after heating vs DMSO (PISA); higher = thermal stabilisation; K562 lysate, 10 uM; active = over 0.2 and 3.5 SD of the protein, either way, in both replicates (recomputed)", "procedure,_shortened": "as §1", "values": [{"target": "CSDE1 isoform 3 (UniProt O75534)", "log2 fold change": 0.019}, {"target": "COPS9 (UniProt Q8WXC6)", "log2 fold change": -0.213}, {"target": "CHEK2 (UniProt O96017)", "log2 fold change": 0.081}, {"target": "CHMP4A (UniProt H0YIN6)", "log2 fold change": -0.354}, {"target": "CSNK1D (UniProt P48730)", "log2 fold change": -0.112}, {"target": "DDR1 isoform 5 (UniProt Q08345)", "log2 fold change": 0.021}, {"target": "CSAD isoform 3 (UniProt Q9Y600)", "log2 fold change": -0.048}, {"target": "CLASP2 (UniProt O75122)", "log2 fold change": 0.069}, {"target": "CORO7 (UniProt P57737)", "log2 fold change": 0.06}, {"target": "DHRS13 (UniProt Q6UX07)", "log2 fold change": -0.111}, {"target": "CPLX1 (UniProt O14810)", "log2 fold change": -0.139}, {"target": "COL6A3 (UniProt P12111)", "log2 fold change": -0.132}, {"target": "CRLS1 (UniProt Q9UJA2)", "log2 fold change": -0.027}, {"target": "DAPK1 isoform 3 (UniProt P53355)", "log2 fold change": 0}, {"target": "DHX32 (UniProt Q7L7V1)", "log2 fold change": -0.144}, {"target": "CNK3/IPCEF1 isoform 2 (UniProt G9CGD6)", "log2 fold change": -0.138}, {"target": "CLIP1 isoform 2 (UniProt P30622)", "log2 fold change": -0.04}, {"target": "CINP isoform 3 (UniProt Q9BW66)", "log2 fold change": -0.051}, {"target": "CYP4V2 (UniProt Q6ZWL3)", "log2 fold change": -0.095}, {"target": "CLIP1, A0A3B3ITA2", "log2 fold change": -0.173}, {"target": "DNM2 isoform 4 (UniProt P50570)", "log2 fold change": -0.027}, {"target": "DONSON (UniProt Q9NYP3)", "log2 fold change": 0.074}, {"target": "CSNK1A1 isoform 3 (UniProt P48729)", "log2 fold change": 0.253}]}]}
